Results on eight molecules are retold here after PubChem BioAssay (EPA / NIEHS).

The target in test [1] is Androgen receptor (Homo sapiens) (UniProt P10275). Put plainly: ATG_AR_TRANS: Attagene TRANS-FACTORIAL HepG2 Assay for human Androgen Receptor (AR) (AID 2282973). Particulars: HepG2 Attagene TRANS-FACTORIAL AR reporter transcription. The method, boiled down: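 Steps: transfect HepG2 with multiple GAL4-UAS reporter transcription units (TRANS format, exogenous NR-Gal4 protein); dose 24 h; isolate RNA, reverse-transcribe, PCR-amplify, FAM-label, HpaI-digest; resolve by capillary electrophoresis. Positive direction vs DMSO.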
Chain of Androgen receptor (Homo sapiens) (P10275 whole entry, looked up, the tested form may be a part): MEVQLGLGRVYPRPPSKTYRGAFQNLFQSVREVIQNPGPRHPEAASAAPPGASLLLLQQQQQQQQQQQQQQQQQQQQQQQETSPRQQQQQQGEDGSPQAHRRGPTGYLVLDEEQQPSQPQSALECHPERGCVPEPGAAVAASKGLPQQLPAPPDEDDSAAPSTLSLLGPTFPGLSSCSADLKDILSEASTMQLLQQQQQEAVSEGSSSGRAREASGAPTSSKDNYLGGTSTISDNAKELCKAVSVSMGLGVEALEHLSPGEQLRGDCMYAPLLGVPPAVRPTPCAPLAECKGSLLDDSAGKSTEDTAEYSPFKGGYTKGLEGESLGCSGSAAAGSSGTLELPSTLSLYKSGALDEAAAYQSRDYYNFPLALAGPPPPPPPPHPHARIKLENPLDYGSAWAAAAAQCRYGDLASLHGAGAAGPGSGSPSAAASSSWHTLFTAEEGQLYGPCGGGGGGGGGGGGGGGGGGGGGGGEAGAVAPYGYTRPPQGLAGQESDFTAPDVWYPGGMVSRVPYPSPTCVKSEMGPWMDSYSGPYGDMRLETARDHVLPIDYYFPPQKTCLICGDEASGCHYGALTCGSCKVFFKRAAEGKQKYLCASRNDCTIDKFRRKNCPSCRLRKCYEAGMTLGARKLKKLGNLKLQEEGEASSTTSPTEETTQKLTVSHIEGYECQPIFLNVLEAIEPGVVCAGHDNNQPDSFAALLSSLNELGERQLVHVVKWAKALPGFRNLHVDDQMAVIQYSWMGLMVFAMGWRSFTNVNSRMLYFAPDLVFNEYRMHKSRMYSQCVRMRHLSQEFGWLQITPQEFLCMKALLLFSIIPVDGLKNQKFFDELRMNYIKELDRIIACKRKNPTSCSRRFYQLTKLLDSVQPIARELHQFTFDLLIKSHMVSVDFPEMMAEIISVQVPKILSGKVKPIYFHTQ

Test [2] deals with Cytochrome P450 2C18 (Homo sapiens) (UniProt P33260). Nature of the test: NVS_ADME_hCYP2C18: NovaScreen (NVS) CYP450-related Enzyme Activity (ADME) Assay for human CYP2C18 (AID 2283103; active means hit-call score of the fitted dose curve at least 0.9, where 1 is the maximum; inactive means score below 0.9). The method, boiled down: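 Enzyme activity measured by fluorescence 0.5 h after compound addition, using recombinant CYP2C18 and a specific substrate. Actives from duplicate 10 uM screening were retested in concentration series (top 20 uM); acetonitrile served as negative baseline.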
Chain of Cytochrome P450 2C18 (Homo sapiens) (P33260 whole entry, looked up): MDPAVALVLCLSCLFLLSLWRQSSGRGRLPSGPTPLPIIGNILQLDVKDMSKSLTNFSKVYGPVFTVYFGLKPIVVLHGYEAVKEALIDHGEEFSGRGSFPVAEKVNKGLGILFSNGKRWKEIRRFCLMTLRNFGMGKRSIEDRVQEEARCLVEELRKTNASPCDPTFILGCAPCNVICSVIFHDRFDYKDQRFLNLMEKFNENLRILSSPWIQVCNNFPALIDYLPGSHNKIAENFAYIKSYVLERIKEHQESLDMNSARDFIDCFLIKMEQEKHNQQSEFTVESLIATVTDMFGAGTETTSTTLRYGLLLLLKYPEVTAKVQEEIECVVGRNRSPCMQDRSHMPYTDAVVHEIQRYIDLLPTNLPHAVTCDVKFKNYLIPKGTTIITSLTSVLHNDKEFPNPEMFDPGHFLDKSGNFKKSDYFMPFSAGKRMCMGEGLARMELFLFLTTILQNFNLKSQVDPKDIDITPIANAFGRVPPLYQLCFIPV

The target in test [3] is rat CYP1A2, Cyp1a2 (gene 24297) (UniProt P04799). Nature of the test: NVS_ADME_rCYP1A2: NovaScreen (NVS) CYP450-related Enzyme Activity (ADME) Assay for rat CYP1A2 (AID 2283115). Summed up: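 Primary testing ran in duplicate at 10 uM, with actives re-tested across concentration series. Fluorescence intensity from substrate turnover by recombinant protein, measured 1 hour post-dosing, with signal loss scored against acetonitrile vehicle.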
Chain of rat CYP1A2, Cyp1a2 (gene 24297) (P04799 whole entry, looked up): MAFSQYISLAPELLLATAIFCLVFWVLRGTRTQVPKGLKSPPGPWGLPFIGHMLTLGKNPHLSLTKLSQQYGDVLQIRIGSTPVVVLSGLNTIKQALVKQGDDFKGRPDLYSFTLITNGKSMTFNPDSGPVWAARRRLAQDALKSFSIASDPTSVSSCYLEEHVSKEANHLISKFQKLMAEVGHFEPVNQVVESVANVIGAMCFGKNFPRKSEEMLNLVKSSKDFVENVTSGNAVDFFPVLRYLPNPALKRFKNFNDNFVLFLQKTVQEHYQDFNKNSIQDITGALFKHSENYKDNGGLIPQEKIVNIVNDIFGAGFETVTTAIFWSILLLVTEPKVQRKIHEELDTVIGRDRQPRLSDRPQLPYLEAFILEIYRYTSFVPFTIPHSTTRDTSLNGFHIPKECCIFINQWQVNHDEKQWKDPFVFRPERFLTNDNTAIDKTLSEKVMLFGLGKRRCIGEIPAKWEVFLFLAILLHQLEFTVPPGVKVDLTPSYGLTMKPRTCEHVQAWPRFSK

Test [4] deals with Voltage-dependent N-type calcium channel subunit alpha-1B (Rattus norvegicus) (UniProt Q02294). Nature of the test: NVS_IC_rCaChN: NovaScreen (NVS) Ion Channel Assay for rat Calcium Channel, Type N (CaChN) (AID 2283317).
The target in test [5] is human Aurora Kinase A - serine/threonine-protein Kinase 6 (AurA), AURKA (gene 6790) (UniProt O14965). Put plainly: NVS_ENZ_hAurA: NovaScreen (NVS) Enzymatic Assay for human Aurora Kinase A - serine/threonine-protein Kinase 6 (AurA) (AID 2283142). Summed up:
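Recombinant human AurA activity read by fluorescence after mobility-shift separation of product from substrate; 1 hour incubation. Chemicals first run in duplicate at 25 uM, then concentration series to 50 uM if over threshold; fitted relative to DMSO.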

The target of test [6] is human Ephrin type-A Receptor 2 (EphA2), EPHA2 (gene 1969) (UniProt P29317). Nature of the test: NVS_ENZ_hEphA2: NovaScreen (NVS) Enzymatic Assay for human Ephrin type-A Receptor 2 (EphA2) (AID 2283155). The method, boiled down:
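Enzyme activity of recombinant EphA2 read by fluorescence after mobility-shift separation, 1 h after dosing. Chemicals first tested at 25 uM (duplicate); those passing threshold run as concentration series, top 50 uM, single replicate, relative to DMSO.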

The target in a further test is PPP2CA (gene 5515) (UniProt P67775). Put plainly: NVS_ENZ_hPPP2CA: NovaScreen (NVS) Enzymatic Assay for human Protein Phosphatase 2 Aatalytic subunit Alpha (PPP2CA) (AID 2283199). The method, boiled down:
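Cell-free phosphatase activity: fluorescent substrate turnover by recombinant human enzyme, resolved by mobility shift at 1.33 h. Compounds passing the 25 uM duplicate primary screen were rerun in singleton series with a 50 uM top concentration.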

Test [7] deals with rat Monoamine Oxidase, MAO-A, Peripheral (MAOAP), gene 29253. Put plainly: NVS_ENZ_rMAOAP: NovaScreen (NVS) Enzymatic Assay for rat Monoamine Oxidase, MAO-A, Peripheral (MAOAP) (AID 2283237). Summed up: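 Scintillation counting tracked MAO-A activity in a cell-free rat liver mitochondrial membrane prep, read 1.17 hours after compound addition. Single-point duplicate testing at 25 uM preceded concentration-response follow-up; activity was fitted relative to DMSO.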

Test [8] has as its system rat Monoamine Oxidase, MAO-A, Central (MAOAC), gene 29253. Nature of the test: NVS_ENZ_rMAOAC: NovaScreen (NVS) Enzymatic Assay for rat Monoamine Oxidase, MAO-A, Central (MAOAC) (AID 2283243).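 Further: potency refers to inhibition seen as signal drop below DMSO baseline.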 Summed up: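 Single-concentration duplicate testing at 25 uM, then concentration-response for actives, in a lysate-based radiodetection MAO-A activity assay from rat brain. Enzyme activity measured 1.5 hours post-dosing; DMSO served as negative control and baseline.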

In test [9] the target is rat Neurotensin Receptor (NTS), Ntsr1 (gene 366274) (UniProt P20789). Put plainly: NVS_GPCR_rNTS: NovaScreen (NVS) G Protein-Coupled Receptor Assay for rat Neurotensin Receptor (NTS) (AID 2283308). Summed up:
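Single-point duplicates at 25 uM, then concentration series to 50 uM max for hits, measured radioligand displacement on rat forebrain membrane preparations. Bound label counted by filtration scintillation at 1 h; signal loss relative to DMSO fitted.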

Test [10] addresses human AMP-activated Protein Kinase, alpha 1 (AMPKa1), PRKAA1 (gene 5562) (UniProt Q13131). Nature of the test: NVS_ENZ_hAMPKa1: NovaScreen (NVS) Enzymatic Assay for human AMP-activated Protein Kinase, alpha 1 (AMPKa1) (AID 2283130). The method, boiled down: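 Compounds were screened in duplicate at 25 uM, and those reaching ~30% inhibition were titrated up to 50 uM. The enzyme was recombinant human AMPKα1, and kinase turnover was read by fluorescence/mobility shift 1 h post-dosing as loss of signal versus DMSO.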

Test [11] deals with human Fibroblast Growth Factor Receptor 1 (FGFR1), FGFR1 (gene 2260) (UniProt P11362). Nature of the test: NVS_ENZ_hFGFR1: NovaScreen (NVS) Enzymatic Assay for human Fibroblast Growth Factor Receptor 1 (FGFR1) (AID 2283159).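 Further: hits lower the signal so potencies describe inhibitors of the kinase.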 The method, boiled down:
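Cell-free recombinant kinase with fluorescent substrate, product separated by electrophoretic mobility shift; read 1 hour after dosing, loss of signal relative to DMSO. Initial screen in duplicate at 25 uM, actives followed in concentration series.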

Test [12] addresses Protein deacetylase HDAC6 (Homo sapiens) (UniProt Q9UBN7). Put plainly: NVS_ENZ_hHDAC6: NovaScreen (NVS) Enzymatic Assay for human Histone Deacetylase 6 (HDAC6) (AID 2283164). The method, boiled down:
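Concentration-response runs up to 50 uM followed a duplicate 25 uM single-point screen. Deacetylase activity of recombinant human HDAC6 read by fluorescence after 1 h, with mobility-shift separation of substrate and product; DMSO as baseline.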

Test [13] concerns the target human Matrix Metalloproteinase-1 (MMP1), MMP1 (gene 4312) (UniProt P03956). Put plainly: NVS_ENZ_hMMP1: NovaScreen (NVS) Enzymatic Assay for human Matrix Metalloproteinase-1 (MMP1) (AID 2283181). The method, boiled down: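 Cell-free fluorescent substrate assay of human MMP1, read after 1 h. A single 25 uM duplicate screen was followed by concentration series to a maximum of 50 uM for actives meeting threshold; inhibition analysed against DMSO baseline.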

In test [14] the target is rat Monoamine Oxidase, MAO-B, Central (MAOBC), Maob (gene 25750) (UniProt P19643). Nature of the test: NVS_ENZ_rMAOBC: NovaScreen (NVS) Enzymatic Assay for rat Monoamine Oxidase, MAO-B, Central (MAOBC) (AID 2283238). Summed up: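 Actives from a duplicate 25 uM screen went on to singleton concentration-response with a 50 uM maximum. Enzyme source was rat brain tissue MAO-B, assayed cell-free. Radiolabelled product was counted by scintillation 1.17 h post-dose, with signal loss relative to DMSO.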
Chain of rat Monoamine Oxidase, MAO-B, Central (MAOBC), Maob (gene 25750) (P19643 whole entry, looked up): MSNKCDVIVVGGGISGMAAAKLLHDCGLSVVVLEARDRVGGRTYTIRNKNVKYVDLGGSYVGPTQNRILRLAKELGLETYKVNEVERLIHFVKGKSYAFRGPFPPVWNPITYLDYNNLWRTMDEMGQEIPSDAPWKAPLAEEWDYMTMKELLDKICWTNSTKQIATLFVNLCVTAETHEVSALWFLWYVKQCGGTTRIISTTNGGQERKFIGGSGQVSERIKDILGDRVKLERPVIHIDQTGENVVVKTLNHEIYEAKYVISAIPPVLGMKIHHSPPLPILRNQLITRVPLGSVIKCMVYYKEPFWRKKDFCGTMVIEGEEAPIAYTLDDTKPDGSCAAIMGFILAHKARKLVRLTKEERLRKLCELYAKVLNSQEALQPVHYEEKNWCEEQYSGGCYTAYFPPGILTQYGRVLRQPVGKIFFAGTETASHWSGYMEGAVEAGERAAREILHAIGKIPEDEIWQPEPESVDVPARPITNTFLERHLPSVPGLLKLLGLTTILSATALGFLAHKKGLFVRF

Test [15] addresses Bile acid receptor (Homo sapiens) (UniProt Q96RI1). Put plainly: NVS_NR_hFXR_Agonist: NovaScreen (NVS) Nuclear Receptor Binding Assay for human Farnesoid X Receptor Agonism (FXR) (AID 2283347). The method, boiled down: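 Agonist-mode FXR assay read by time-resolved FRET 1 h after compound addition, using isolated human receptor protein without cells. Duplicate 25 uM single-point primary screen, concentration series for confirmed actives; DMSO as baseline.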

The target of test [16] is Norway rat Vesicular Monoamine Transporter (VMAT2), neurotransmitter transporter, Slc18a2 (gene 25549) (UniProt Q01827). Nature of the test: NVS_TR_rVMAT2: NovaScreen (NVS) Transporter Assay for Norway rat Vesicular Monoamine Transporter (VMAT2), neurotransmitter transporter (AID 2283376).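 Further: actives lower the bound radioligand signal below the DMSO level.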 Summed up: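 Using rat forebrain membranes, specific radioligand binding to VMAT2 was measured by filtration and scintillation counting after 1 hour. Chemicals screened at 25 uM in duplicate, actives retested in concentration series, DMSO baseline.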

The nature of test [17]: ATG_M_32_XSP2: Attagene TRANS-FACTORIAL Multi-Species (XSP2) HepG2 Assay for M19 Transcription Factor (Internal Marker) (AID 2283826). The method, boiled down: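 Transfected HepG2 (multiplexed GAL4-UAS reporters), 24 h chemical exposure, 3 nM 6-alpha-fluorotestosterone + 1.5 nM norgestrel added. RNA → oligo(dT) RT → PCR → 6-FAM primer extension → HpaI cut → CE. Fitted upward vs DMSO.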

The nature of test [18]: CCTE_Harrill_HTTr_Apoptosis_PRF_DMEM_12hr: (Pilot) CCTE's 12-hour Apoptosis Assessment for the High-Throughput Transcriptomics (HTTr) Platform, in MCF-7 cells cultured in phenol red-free DMEM + 10% charcoal-stripped fetal bovine serum, Harrill Lab (AID 2283985; active means hit-call score of the fitted dose curve at least 0.9, where 1 is the maximum; inactive means score below 0.9). Summed up:
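Caspase-3/7 activity by CellEvent Green high content imaging after 12 h compound exposure (eight concentrations) in MCF-7 grown in phenol red-free DMEM plus 10% charcoal-stripped serum; DMSO as baseline.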

Several values for one entry are separate records, joined by “and”; a condition that tells them apart may be missing. Equal entries are not always repeated. Records with an inconclusive call do not appear. Activity calls are given as the source filed them. How the source made its calls, unless noted: active means hit-call score of the fitted dose curve at least 0.9, where 1 is the maximum; inconclusive means response in the unintended direction; inactive means score below 0.9.

Chain of Bile acid receptor (Homo sapiens) (Q96RI1 whole entry, looked up): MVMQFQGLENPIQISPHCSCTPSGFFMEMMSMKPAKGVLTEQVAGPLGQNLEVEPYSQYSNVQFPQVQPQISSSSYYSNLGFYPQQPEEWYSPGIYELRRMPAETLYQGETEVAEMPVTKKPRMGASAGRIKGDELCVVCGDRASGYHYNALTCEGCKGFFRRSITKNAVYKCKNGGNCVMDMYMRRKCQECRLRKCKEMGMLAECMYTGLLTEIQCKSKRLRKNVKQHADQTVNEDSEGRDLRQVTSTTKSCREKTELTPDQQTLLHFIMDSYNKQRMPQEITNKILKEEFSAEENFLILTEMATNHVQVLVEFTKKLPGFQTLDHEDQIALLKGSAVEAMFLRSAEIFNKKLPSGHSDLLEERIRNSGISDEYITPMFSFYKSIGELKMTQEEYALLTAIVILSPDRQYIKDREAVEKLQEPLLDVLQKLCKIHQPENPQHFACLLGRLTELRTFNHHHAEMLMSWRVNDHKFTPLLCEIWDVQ
Chain of human Aurora Kinase A - serine/threonine-protein Kinase 6 (AurA), AURKA (gene 6790) (O14965 whole entry, looked up): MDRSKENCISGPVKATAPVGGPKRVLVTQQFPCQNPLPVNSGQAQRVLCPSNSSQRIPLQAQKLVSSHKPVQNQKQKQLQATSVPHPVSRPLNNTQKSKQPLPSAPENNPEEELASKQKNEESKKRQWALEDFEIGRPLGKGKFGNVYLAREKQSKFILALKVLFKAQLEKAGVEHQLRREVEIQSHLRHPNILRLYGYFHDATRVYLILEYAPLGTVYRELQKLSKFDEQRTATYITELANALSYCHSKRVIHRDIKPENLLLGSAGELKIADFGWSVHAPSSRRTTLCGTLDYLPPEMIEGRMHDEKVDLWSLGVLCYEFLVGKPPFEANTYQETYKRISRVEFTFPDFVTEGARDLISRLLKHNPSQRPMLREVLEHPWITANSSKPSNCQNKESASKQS
Chain of PPP2CA (gene 5515) (P67775 whole entry, looked up): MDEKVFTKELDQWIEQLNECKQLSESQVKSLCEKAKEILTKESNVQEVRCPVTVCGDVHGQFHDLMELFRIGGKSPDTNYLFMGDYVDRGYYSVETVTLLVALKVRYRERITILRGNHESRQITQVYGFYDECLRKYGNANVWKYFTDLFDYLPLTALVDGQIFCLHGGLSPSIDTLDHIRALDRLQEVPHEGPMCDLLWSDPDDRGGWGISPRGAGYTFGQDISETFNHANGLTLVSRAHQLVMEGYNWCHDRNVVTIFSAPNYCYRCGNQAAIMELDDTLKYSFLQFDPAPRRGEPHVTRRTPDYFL
Chain of human Fibroblast Growth Factor Receptor 1 (FGFR1), FGFR1 (gene 2260) (P11362 whole entry, looked up): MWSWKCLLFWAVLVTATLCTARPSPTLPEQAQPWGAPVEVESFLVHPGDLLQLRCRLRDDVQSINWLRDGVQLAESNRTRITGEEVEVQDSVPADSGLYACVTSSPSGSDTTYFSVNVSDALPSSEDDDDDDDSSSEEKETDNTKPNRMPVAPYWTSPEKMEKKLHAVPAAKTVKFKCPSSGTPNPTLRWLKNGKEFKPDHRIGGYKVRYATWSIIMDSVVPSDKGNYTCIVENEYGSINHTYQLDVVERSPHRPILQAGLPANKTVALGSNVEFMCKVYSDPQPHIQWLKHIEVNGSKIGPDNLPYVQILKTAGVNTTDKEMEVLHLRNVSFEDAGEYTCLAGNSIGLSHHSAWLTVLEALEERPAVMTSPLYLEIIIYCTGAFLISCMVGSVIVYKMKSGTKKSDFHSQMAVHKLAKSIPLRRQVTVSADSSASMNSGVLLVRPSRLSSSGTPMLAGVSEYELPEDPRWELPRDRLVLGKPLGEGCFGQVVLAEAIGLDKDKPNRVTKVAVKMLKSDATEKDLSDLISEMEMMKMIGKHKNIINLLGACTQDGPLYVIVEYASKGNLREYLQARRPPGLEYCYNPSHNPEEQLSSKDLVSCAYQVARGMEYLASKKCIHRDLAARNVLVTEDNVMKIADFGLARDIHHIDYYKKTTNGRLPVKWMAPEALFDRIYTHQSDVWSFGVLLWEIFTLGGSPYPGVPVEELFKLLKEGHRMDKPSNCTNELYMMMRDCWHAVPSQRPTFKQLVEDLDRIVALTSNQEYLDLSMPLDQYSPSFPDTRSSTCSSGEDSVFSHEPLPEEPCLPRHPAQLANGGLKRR
Chain of human Matrix Metalloproteinase-1 (MMP1), MMP1 (gene 4312) (P03956 whole entry, looked up): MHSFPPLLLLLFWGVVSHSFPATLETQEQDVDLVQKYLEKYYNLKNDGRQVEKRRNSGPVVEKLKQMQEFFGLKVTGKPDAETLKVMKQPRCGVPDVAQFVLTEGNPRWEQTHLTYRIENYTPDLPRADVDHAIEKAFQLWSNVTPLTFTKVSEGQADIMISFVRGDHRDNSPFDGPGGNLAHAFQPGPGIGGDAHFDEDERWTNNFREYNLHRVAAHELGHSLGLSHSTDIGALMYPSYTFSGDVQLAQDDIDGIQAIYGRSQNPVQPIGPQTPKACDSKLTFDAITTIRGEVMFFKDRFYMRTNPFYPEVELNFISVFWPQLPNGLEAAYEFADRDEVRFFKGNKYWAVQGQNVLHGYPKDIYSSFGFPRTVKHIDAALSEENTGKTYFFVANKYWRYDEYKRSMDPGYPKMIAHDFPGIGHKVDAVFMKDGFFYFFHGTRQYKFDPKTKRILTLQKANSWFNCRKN

`BrCc1cccc(Oc2ccccc2)c1`: the call in test [1] was inactive.

For `CC1(C)CCC(C)(C)c2cc(C(=O)Nc3ccc(C(=O)O)cc3)ccc21`, in test [1], the call was inactive.

Take `COC(=O)c1cccc(C)c1S(=O)(=O)NC(=O)Nc1nc(OCC(F)(F)F)nc(N(C)C)n1`: the molecule was called inactive in [1].

`COC(=O)CSc1cc(N=c2sc(=O)n3n2CCCC3)c(F)cc1Cl`: the molecule was classed as inactive in test [1], in [2], in test [3] and in test [4].

Turning to `CCC(C)c1cc([N+](=O)[O-])cc([N+](=O)[O-])c1OC(=O)OC(C)C` (centres undefined), the outcome in test [1] and in test [3] was inactive.

As to `C=C(C)[C@@H]1CCC2=CCC[C@@H](C)[C@]2(C)C1`, in test [1], the molecule was classed as inactive.

Broadly, the AC50 is the concentration at which the activity in the assay is half-maximal. In the case of `c1ccc2[nH]c(-c3cscn3)nc2c1`, the outcome (in [1]; in [3]; in test [6]; with PPP2CA (gene 5515); in test [7]; in test [8]) was inactive. The outcome in [9] was inactive. Moreover, the AC50 in test [5] was 17 µM (active).

As for `CCN(CC)CCOc1ccc(C(=C(Cl)c2ccccc2)c2ccccc2)cc1`, the molecule was classed as inactive in test [1], in test [12], in [13], in test [15] and in test [17]. Also, the AC50 is 11.4 µM (active) and 4.62 µM (active) in test [2]; 26.5 µM (active) in [10]; 27.1 µM (active) in [11]; 12.4 µM (active) [middle of 4 runs] in test [14]; 5.01 µM (active) in [16]; 81.6 µM (active) in test [18].
